Laboratory results published in the supplement of paper PMC12494721.
Structures can show the parent of a compound that is named as a salt.

Columns and labels:
Conditions in all cases: incubation time: 27 h, anaerobic, 37 °C;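 for the amine columns active = adjusted P below 0.05 in both replicates with a change the same way and a mean fold change under 0.8 or over 1.25; inactive = the rest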
[1] = system: Clostridium sporogenes DSM 1664; test: growth (OD595) fold change vs plate DMSO controls (fold change (ratio)); higher = more growth
Summary of the method: (§1)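 Anaerobic mGAM cultures in 96-well plates were grown for 27 h at 37 °C, and absorbance was then read at 595 nm. After blank and compound background correction with 20 µM compound solutions in water, a calibration factor of 5 gave OD. Growth is the fold change relative to the median of each plate's DMSO controls. Values are means of 2 biological replicates, with fold changes above 1.5 set to NA.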

Escherichia coli IAI1 [2] = test: as above
Summary of the method: as §1

[3] = system: Klebsiella aerogenes DSM 30053; test: as above
Summary of the method: as §1

[4] = system: Ruminococcus gnavus DSM 108212; test: as above
Summary of the method: as §1

[5] = system: Klebsiella aerogenes DSM 30053; test: fold change of Histamine concentration vs plate DMSO controls (fold change (ratio)); higher = more amine produced, active = hit call of the paper (significant change in both replicates, either direction)
Summary of the method: (§2)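 Each value is the fold change relative to DMSO-only wells on the same plate. Four gut bacterial strains were grown anaerobically in mGAM at 37 °C for 27 h in 80 µL wells, starting at OD 0.1 before a 1:1 dilution, with compounds at 20 µM final (sweeteners 50 µM). Whole cultures were extracted with cold acetonitrile/methanol containing 0.1% formic acid, centrifuged, and amines were quantified by LC–triple-quadrupole MS (dynamic MRM) against external calibration curves with within-batch drift correction. Values are means of 2 biological replicates.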

[6] = system: Clostridium sporogenes DSM 1664; test: fold change of Tryptamine concentration vs plate DMSO controls (fold change (ratio)); higher = more amine produced, active = hit call of the paper (significant change in both replicates, either direction)
Summary of the method: as §2

[7] = system: Ruminococcus gnavus DSM 108212; test: as above
Summary of the method: as §2

Escherichia coli IAI1 [8] = test: fold change of Putrescine concentration vs plate DMSO controls (fold change (ratio)); higher = more amine produced, active = hit call of the paper (significant change in both replicates, either direction)
Summary of the method: as §2

[9] = system: Klebsiella aerogenes DSM 30053; test: as above
Summary of the method: as §2

Escherichia coli IAI1 [10] = test: fold change of Cadaverine concentration vs plate DMSO controls (fold change (ratio)); higher = more amine produced, active = hit call of the paper (significant change in both replicates, either direction)
Summary of the method: as §2

[11] = system: Klebsiella aerogenes DSM 30053; test: as above
Summary of the method: as §2

[12] = system: Ruminococcus gnavus DSM 108212; test: fold change of 2-Phenylethylamine concentration vs plate DMSO controls (fold change (ratio)); higher = more amine produced, active = hit call of the paper (significant change in both replicates, either direction)
Summary of the method: as §2

SMILES | growth [1] | growth (Escherichia coli IAI1 [2]) | growth [3] | growth [4] | fold change of Histamine concentration [5] | fold change of Tryptamine concentration [6] | fold change of Tryptamine concentration [7] | fold change of Putrescine concentration (Escherichia coli IAI1 [8]) | fold change of Putrescine concentration [9] | fold change of Cadaverine concentration (Escherichia coli IAI1 [10]) | fold change of Cadaverine concentration [11] | fold change of 2-Phenylethylamine concentration [12]
CCOC(=O)C1=C[C@@H](OC(CC)CC)[C@H](NC(C)=O)[C@@H](N)C1 [Oseltamivir phosphate] (20 µM) | 0.866 | 0.987 | 1.01 | 1.01 | 1.03 (inactive) | 1.05 (inactive) | 1.03 (inactive) | 1.02 (inactive) | 1 (inactive) | 1.03 (inactive) | 1 (inactive) | 1.05 (inactive)
CCOC(=O)c1ccc(N)cc1 [Benzocaine] (20 µM) | 1.09 | 1.03 | 1.08 | 1.02 | 0.954 (inactive) | 1.1 (inactive) | 1.06 (inactive) | 0.92 (inactive) | 0.969 (inactive) | 1 (inactive) | 1.01 (inactive) | 1.1 (inactive)
Cc1c(F)c(N2CCNC(C)C2)cc2c1c(=O)c(C(=O)O)cn2C1CC1 (centres undefined) [Grepafloxacin] (20 µM) | 0.0227 | 0.0384 | 0.142 | 1.29 | 0.0669 (active) | 0.0355 (active) | 0.697 (inactive) | 0.738 (active) | 0.628 (active) | 0.155 (active) | 0.936 (inactive) | 0.731 (inactive)
NS(=O)(=O)c1cc2c(cc1C(F)(F)F)NCNS2(=O)=O [Hydroflumethiazide] (20 µM) | 0.947 | 1.05 | 0.989 | 0.941 | 0.965 (inactive) | 0.92 (inactive) | 0.987 (inactive) | 1.06 (inactive) | 1.01 (inactive) | 1 (inactive) | 1.01 (inactive) | 0.935 (inactive)
COc1ccccc1N1CCN(CC(O)COc2cccc3ccccc23)CC1 (centres undefined) [Naftopidil dihydrochloride] (20 µM) | 1.11 | 0.99 | 1.17 | 0.961 | 0.884 (inactive) | 1.02 (inactive) | 0.888 (inactive) | 0.981 (inactive) | 1.01 (inactive) | 1.06 (inactive) | 1.02 (inactive) | 0.963 (inactive)
Nc1nc2ccc(OC(F)(F)F)cc2s1 [Riluzole hydrochloride] (20 µM) | 0.972 | 0.95 | 1.06 | 0.998 | 1.08 (inactive) | 0.945 (inactive) | 0.96 (inactive) | 0.97 (inactive) | 0.988 (inactive) | 0.987 (inactive) | 0.983 (inactive) | 0.968 (inactive)
O=C(O)c1cccnc1Nc1cccc(C(F)(F)F)c1 [Niflumic acid] (20 µM) | 0.913 | 1.08 | 0.996 | 1.32 | 1.05 (inactive) | 1.04 (inactive) | 1.02 (inactive) | 1.08 (inactive) | 1.01 (inactive) | 0.996 (inactive) | 0.993 (inactive) | 0.988 (inactive)
Nc1ccc(S(=O)(=O)NC(=O)c2ccccc2)cc1 [Sulfabenzamide] (20 µM) | 1.18 | 1.07 | 1.05 | 1.1 | 0.998 (inactive) | 1.07 (inactive) | 1.04 (inactive) | 0.947 (inactive) | 0.991 (inactive) | 0.967 (inactive) | 1.01 (inactive) | 1.09 (inactive)
NC[C@@H]1O[C@H](O[C@H]2[C@@H](O)[C@H](O[C@@H]3[C@@H](O)[C@H](N)C[C@H](N)[C@H]3O[C@H]3O[C@H](CO)[C@@H](O)[C@H](O)[C@H]3N)O[C@@H]2CO)[C@H](N)[C@@H](O)[C@@H]1O [Paromomycin sulfate] (20 µM) | 1.06 | 0.996 | 0.975 | 0.984 | 0.994 (inactive) | 1.03 (inactive) | 0.999 (inactive) | 1.01 (inactive) | 1 (inactive) | 0.972 (inactive) | 0.981 (inactive) | 0.987 (inactive)
C[C@]12CC[C@@H]3c4ccc(O)cc4CC[C@H]3[C@@H]1C[C@@H](O)[C@@H]2O [Estriol] (20 µM) | 1.12 | 0.963 | 1.17 | 1.15 | 0.888 (inactive) | 1.01 (inactive) | 0.936 (inactive) | 0.991 (inactive) | 0.993 (inactive) | 1.02 (inactive) | 1.02 (inactive) | 0.884 (inactive)
C#C[C@]1(O)CC[C@H]2[C@@H]3CCC4=Cc5oncc5C[C@]4(C)[C@H]3CC[C@@]21C [Danazol] (20 µM) | 0.903 | 0.883 | 0.858 | 0.744 | 1.07 (inactive) | 0.887 (inactive) | 1.03 (inactive) | 1.01 (inactive) | 1.02 (inactive) | 0.994 (inactive) | 0.993 (inactive) | 0.997 (inactive)
CCCCCCOc1ccccc1C(N)=O [Exalamide] (20 µM) | 1.34 | 0.997 | 1.03 | 1.23 | 0.934 (inactive) | 0.949 (inactive) | 0.95 (inactive) | 0.952 (inactive) | 1.01 (inactive) | 1.03 (inactive) | 0.997 (inactive) | 0.936 (inactive)
